# Entries with a potency or affinity are not part of this list. Records with an inconclusive call do not appear. Values without a mark were called inactive.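 The calls were made as follows: active = falling luminescence with a fitted half-effect concentration at most ten times the top dose in every repeat; inconclusive = repeats disagree, poor fit, or flat moderate signal drop; inactive = the rest.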
# Assay: NIH/3T3 cell viability loss – mouse embryonic fibroblasts, dry powder, set 2, cytotoxicity control, dose response (AID 493247)
# Conditions: NIH/3T3 cytotoxicity, CellTiter-Glo ATP luminescence, 90 h; series mostly up to 19.5 µM; activity change, negative = cytotoxic: at the top concentration
row,Structure (SMILES),"activity change, negative = cytotoxic"
1,COCCNC(=O)C1(C)CCCN(C(=O)c2cc(OC)c(OC)c(OC)c2)C1 (stereo unspecified),-5.22%
2,CCCNC(=O)C1(C)CCCN(C(=O)Cc2ccc(OC)c(OC)c2)C1 (stereo unspecified),3.6%
3,COc1ccc(CN2CCCC(C(=O)N3CCCC3)C2)c(OC)c1OC (stereo unspecified),3.82%
4,CCCNC(=O)C1(C)CCN(C(=O)Cc2ccc(OC)c(OC)c2)C1 (stereo unspecified),3.33%
5,O=C(CNC(=O)c1ccco1)N/N=C/c1ccc([N+](=O)[O-])o1,2.12%
6,CCNC(=O)C1(C)CCCN(C(=O)Cc2ccc(OC)c(OC)c2)C1 (stereo unspecified),-10.4%
7,COc1cc(CN2CCC(C(=O)NC(C)c3ccc(OC)c(OC)c3)CC2)cc(OC)c1 (stereo unspecified),-5.63%
8,CCNC(=O)C1CCCN(C(=O)c2cc(OC)c(OC)c(OC)c2)CC1 (stereo unspecified),3.32%
9,CCNC(=O)C1(C)CCN(C(=O)c2ccc(OC)c(OC)c2)C1 (stereo unspecified),8.84%
10,COc1cc2c(cc1OC)C(C)N(CCC(N)=O)CC2 (stereo unspecified),2.04%
11,CCCNC(=O)C1(C)CCCN(C(=O)c2ccc(OC(F)F)cc2)C1 (stereo unspecified),-13.5%
12,CCNC(=O)C1(C)CCCN(Cc2cccc(Oc3ccccc3)c2)C1 (stereo unspecified),-2.58%
13,CN(Cc1ccccc1)C(=O)C1CCCN(Cc2ccccc2)C1 (stereo unspecified),-26.8%
14,COc1ccc(CCN2CC(C(=O)NCc3ccc(F)cc3)CC2=O)cc1OC (stereo unspecified),11.9%
15,COc1ccc(CCNC(=O)C2CCCCC2)cc1OC,12.5%
16,COc1ccc(CCN(C)C(=O)C2CCCN(Cc3ccccc3C)C2)cc1OC (stereo unspecified),3.81%
